Measurements from PubChem BioAssay (NCATS).
Values without a mark were called inactive. Inconclusive results are not listed. Activity calls are given as the source filed them. Calls come from the whole dose curve; as a rule, active = well fitted curve in the direction sought with a large enough effect; inconclusive = small, poorly fitted or top-dose-only effect, or another doubt; inactive = no such curve, though single readings can be large; an effect the other way counts as inactive or inconclusive.

These compounds were tested against Cytochrome P450 3A4 (Homo sapiens) (UniProt P08684) (assay: qHTS Assay for Activators of Cytochrome P450 3A4 (AID 885; note: nearly all actives have a fitted effect of over 65% in size)). Conditions: recombinant CYP3A4, Luciferin-PPXE luminescence, 60 min; series mostly up to 57.1 µM; activity change, positive = activation: at the top concentration.
How it was run: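 Signal was normalized against complete inhibition by 57 uM ketoconazole. The reaction used 20nM CYP3A4 with 25uM Luciferin-PPXE, 10-min compound preincubation and a 60-min NADPH-supported step at RT.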

Cytochrome P450 3A4 (Homo sapiens), sequence (P08684 whole entry, looked up): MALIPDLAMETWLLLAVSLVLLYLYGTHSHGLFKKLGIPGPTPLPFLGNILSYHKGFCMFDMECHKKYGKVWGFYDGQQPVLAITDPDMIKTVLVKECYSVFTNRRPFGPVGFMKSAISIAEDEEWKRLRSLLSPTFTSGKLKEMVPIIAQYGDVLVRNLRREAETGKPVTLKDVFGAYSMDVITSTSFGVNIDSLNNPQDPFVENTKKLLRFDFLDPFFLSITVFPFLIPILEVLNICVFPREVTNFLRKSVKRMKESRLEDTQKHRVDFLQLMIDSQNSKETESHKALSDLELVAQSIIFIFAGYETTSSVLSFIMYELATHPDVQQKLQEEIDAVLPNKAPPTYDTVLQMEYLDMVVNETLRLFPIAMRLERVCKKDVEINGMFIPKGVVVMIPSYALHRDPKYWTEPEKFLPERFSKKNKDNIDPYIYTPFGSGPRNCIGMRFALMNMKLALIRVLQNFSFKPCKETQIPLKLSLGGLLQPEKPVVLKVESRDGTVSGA

SMILES | activity change, positive = activation [%]
CCCC1(C(=O)OC)C=C2C(=C(C(C)C)C(=O)C2C)CN1 (stereo not given) | -32.1
COC(=O)C1(Cc2ccccc2)C=C2C(=C(C)C(=O)C2C)CN1 (stereo not given) | -42.6
COC(=O)C1(CC(C)C)C=C2C(=C(C(C)C)C(=O)C2C)CN1 (stereo not given) | -42.1
COC(=O)[C@@]1(Cc2ccccc2)[C@H]2c3cc(C(=O)N4CCCC4)n(Cc4ccc(C)o4)c3C[C@H]2CN1C(=O)c1ccccc1 | -86
CCCc1cc2c(n1CCc1ccc(Cl)cc1)C(C)C1CN(C(=O)c3ccccc3)C(C)(C(=O)OC)C21 (stereo not given) | -81.4
CC(C)=C1C(=O)C(c2ccccc2)=C2CN3C(=O)N(CCc4ccccc4)C(=O)[C@]3(Cc3ccccc3)[C@H]21 | -58.8
C[C@H]1C2=C3C(CC[C@H]4C(OCc5ccc(F)cc5C(F)(F)F)OC[C@](C)([C@@H]34)N(C(=O)OC(C)(C)C)C2)C(CO)C1CO (stereo not given in full) | -71.5
O=C(NCCc1c[nH]c2ccccc12)[C@H]1C[C@@H]1[C@H](NP(=O)(c1ccccc1)c1ccccc1)c1ccccc1 | -101
COC(=O)C1CC1C(NC(=O)[C@@H]1CCCN1)c1ccccc1 (stereo not given in full) | -94.7
CCC/C=C(\CCC)C(NC(=O)c1ccc(C(F)(F)F)cc1)c1ccc(C(F)(F)F)cc1 (stereo not given) | -53.3
COC(=O)[C@H]1C[C@@H]1[C@H](NC(=O)c1cc(C)on1)c1ccccc1 | -31.7
COC(=O)[C@H]1C[C@@H]1[C@H](NC(=O)c1cnccn1)c1ccccc1 | -56.5

These compounds were tested against Cytochrome P450 2C19 (Homo sapiens) (UniProt P33261) (assay: qHTS Assay for Inhibitors and Substrates of Cytochrome P450 2C19 (AID 899; note: potency is the fitted concentration of half-maximal effect; nearly all actives have a fitted effect of over 60% in size)). Conditions: recombinant CYP2C19, luciferin-H EGE luminescence; series mostly up to 57.1 µM; activity, negative = inhibition: at the top concentration.
How it was run: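 Signal comes from luciferase acting on luciferin released by CYP2C19-mediated hydroxylation of Luciferin-H EGE, 10uM (KM). Assay mix: 5nM enzyme, 50mM KPO4; 60 min at 37C with NADPH regeneration. Data normalized against 57uM ketoconazole.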

Cytochrome P450 2C19 (Homo sapiens), sequence (P33261 whole entry, looked up): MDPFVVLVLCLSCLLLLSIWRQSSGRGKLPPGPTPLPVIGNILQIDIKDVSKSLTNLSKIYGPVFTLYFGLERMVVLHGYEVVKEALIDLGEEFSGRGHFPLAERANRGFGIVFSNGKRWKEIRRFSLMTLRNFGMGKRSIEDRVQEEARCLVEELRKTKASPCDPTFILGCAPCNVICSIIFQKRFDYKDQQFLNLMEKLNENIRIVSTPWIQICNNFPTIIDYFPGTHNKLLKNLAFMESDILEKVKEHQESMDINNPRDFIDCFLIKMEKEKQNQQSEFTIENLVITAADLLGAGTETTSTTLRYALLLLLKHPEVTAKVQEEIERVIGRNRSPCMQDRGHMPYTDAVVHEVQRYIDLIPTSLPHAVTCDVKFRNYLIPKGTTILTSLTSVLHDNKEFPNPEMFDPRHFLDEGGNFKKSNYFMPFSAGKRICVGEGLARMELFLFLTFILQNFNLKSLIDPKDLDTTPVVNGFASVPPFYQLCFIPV

SMILES | Potency
CCCC[C@@H]1C[C@H]1C(NC(=O)c1cccnc1)c1ccc(Cl)cc1 (stereo not given in full) | 2000 nM (active)
C[C@@H](C(=O)NCCF)[C@H]1C[C@]1(C)[C@H](NC(=O)OCc1ccccc1)c1ccccc1 | 1260 nM (active)
C[C@@H](C(=O)Nc1ccc2ccccc2c1)[C@@H]1C[C@@]1(C)[C@@H](NC(=O)OCc1ccccc1)c1ccccc1 | 3160 nM (active)
O=C(NCCc1c[nH]c2ccccc12)[C@@H]1C[C@H]1[C@@H](NP(=O)(c1ccccc1)c1ccccc1)c1ccccc1 | 6310 nM (active)
O=C(N[C@@H](c1ccccc1)[C@@H]1C[C@H]1C(=O)NCc1ccccn1)OCc1ccccc1 | 7940 nM (active)
COC(=O)[C@@]1(Cc2ccccc2)[C@H]2c3cc(C(=O)N4CCCC4)n(Cc4ccc(C)o4)c3C[C@H]2CN1C(=O)c1ccccc1 | 2510 nM (active)
CCCc1cc2c(n1CCc1ccc(Cl)cc1)C(C)C1CN(C(=O)c3ccccc3)C(C)(C(=O)OC)C21 (stereo not given) | 6310 nM (active)
O=C(NCCc1c[nH]c2ccccc12)[C@H]1C[C@@H]1[C@H](NP(=O)(c1ccccc1)c1ccccc1)c1ccccc1 | 1260 nM (active)
